Inconclusive results are not listed. Active and inactive are the calls of the source.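 Rule for the calls, unless noted: active = percent response above a set limit, the screen-wide mean plus 3 SD (cut at about 130% in these data); inactive = the rest.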
Legend:
[1] = yeast TOR pathway RPL19A-GFP modulators, primary screen, cell-based, S. cerevisiae, multiplex flow cytometry (AID 1862; in the data active = percent of DMSO control GFP below about 86%;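 note: lower values mimic rapamycin by blocking the RPL19A rise seen in DMSO cells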); conditions: S. cerevisiae RPL19A-GFP strain, flow cytometry fluorescence, 3 h; at 10 µM; stronger effect = lower value
[2] = modulators of MEP2-GFP levels in yeast, primary screen, S. cerevisiae, multiplex flow cytometry (AID 1867;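 active = GFP response, as percent of the DMSO control, above the screen-wide mean plus 3 SD, about 139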;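 note: median GFP channel fluorescence of barcode-gated MEP2-GFP cells measured by flow cytometry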); conditions: S. cerevisiae MEP2-GFP strain, 3 h, at 10 µM, stronger effect = higher value, 100% means same as DMSO wells
[3] = modulators of CIT2-GFP expression in yeast, primary screen, S. cerevisiae, GFP fusion, multiplex flow cytometry (AID 1870); conditions: 3 h, at 10 µM, stronger effect = higher value;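 note: barcoded CIT2-GFP strain pooled with four other GFP strains with rapamycin as positive control; median GFP fluorescence per well over plate mean of DMSO wells so 100% = DMSO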
[4] = modulators of LAP4-GFP expression in yeast, primary screen, S. cerevisiae, multiplex flow cytometry (AID 1873;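 active = GFP signal, as percent of the solvent control, above the screen mean plus 3 SD, about 149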); conditions: 3 h, at 10 µM, stronger effect = higher value
[5] = modulators of AGP1-GFP expression in yeast TOR pathway, primary screen, cell-based, multiplex flow cytometry, S. cerevisiae (AID 1887;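 active = GFP signal above the screen-wide mean plus 3 SD, that is over about 124.5% of the solvent control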;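 note: AGP1-GFP fusion strain of S. cerevisiae within a five-strain barcoded multiplex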); conditions: 3 h, at 10 µM, stronger effect = higher value
[6] = inhibitors of CD8+ T cell-vesicle binding, pilot screen, LFA-1/ICAM-1 modulator project, MLPCN validation set, flow cytometry (AID 2523;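 active = response below a set limit, under 55% cells CD8-positive and vesicle-bound, and CD8 cells' 90th-percentile brightness under 279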;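 for vesicle binding response: mean PE anti-B7-1 fluorescence of CD8+ cells relative to row control; 100% = QL9-loaded vesicles with DMSO vehicle in the same plate row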); conditions: 2C mouse CD8+ T cells, at 7 µM, stronger effect = lower value; double positive events: measured here: CD8+/vesicle+ event percentage
[7] = biological target: Integrin beta-1 (Homo sapiens) + Integrin alpha-4 (Homo sapiens) (UniProt P13612+P05556); assay: inhibition of HUTS-21 binding to VLA-4, pilot screen, VLA-4 allosteric modulator project, U937 cells, HUTS-21 mAb, flow cytometry, validation set (AID 2674;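 active = inhibition above 50%, about 3 SD of the validation set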;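 note: antibody binding induced by the VLA-4 ligand LDV present at three times its Kd; 0% = LDV ligand with antibody and no compound and 100% = antibody without LDV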); conditions: HUTS-21 LIBS mAb binding, at 6.7 µM, stronger effect = higher value, binding induced by LDV ligand
Sequence of Integrin beta-1 (Homo sapiens) + Integrin alpha-4 (Homo sapiens) (P05556 whole entry, looked up): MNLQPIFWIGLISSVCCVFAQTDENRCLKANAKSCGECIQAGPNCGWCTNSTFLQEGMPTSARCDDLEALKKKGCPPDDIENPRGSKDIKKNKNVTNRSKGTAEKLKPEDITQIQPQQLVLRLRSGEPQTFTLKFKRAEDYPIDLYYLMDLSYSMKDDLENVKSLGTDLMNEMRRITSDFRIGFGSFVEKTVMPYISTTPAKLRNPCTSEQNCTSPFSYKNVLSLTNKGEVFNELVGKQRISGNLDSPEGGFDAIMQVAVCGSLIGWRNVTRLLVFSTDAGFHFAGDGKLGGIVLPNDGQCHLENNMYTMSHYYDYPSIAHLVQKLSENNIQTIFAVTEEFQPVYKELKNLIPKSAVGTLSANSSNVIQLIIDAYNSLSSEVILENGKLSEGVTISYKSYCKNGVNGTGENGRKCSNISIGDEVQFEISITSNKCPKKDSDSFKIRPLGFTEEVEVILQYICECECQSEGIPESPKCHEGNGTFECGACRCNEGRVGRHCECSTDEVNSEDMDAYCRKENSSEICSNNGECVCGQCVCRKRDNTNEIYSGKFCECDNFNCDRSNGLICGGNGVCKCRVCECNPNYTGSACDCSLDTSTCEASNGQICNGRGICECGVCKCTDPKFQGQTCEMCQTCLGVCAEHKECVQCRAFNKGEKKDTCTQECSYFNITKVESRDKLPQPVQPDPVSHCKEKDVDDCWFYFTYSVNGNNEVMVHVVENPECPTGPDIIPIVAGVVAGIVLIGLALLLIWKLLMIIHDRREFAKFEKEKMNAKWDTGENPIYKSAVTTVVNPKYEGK
Sequence of Integrin beta-1 (Homo sapiens) + Integrin alpha-4 (Homo sapiens) (P13612 whole entry, looked up): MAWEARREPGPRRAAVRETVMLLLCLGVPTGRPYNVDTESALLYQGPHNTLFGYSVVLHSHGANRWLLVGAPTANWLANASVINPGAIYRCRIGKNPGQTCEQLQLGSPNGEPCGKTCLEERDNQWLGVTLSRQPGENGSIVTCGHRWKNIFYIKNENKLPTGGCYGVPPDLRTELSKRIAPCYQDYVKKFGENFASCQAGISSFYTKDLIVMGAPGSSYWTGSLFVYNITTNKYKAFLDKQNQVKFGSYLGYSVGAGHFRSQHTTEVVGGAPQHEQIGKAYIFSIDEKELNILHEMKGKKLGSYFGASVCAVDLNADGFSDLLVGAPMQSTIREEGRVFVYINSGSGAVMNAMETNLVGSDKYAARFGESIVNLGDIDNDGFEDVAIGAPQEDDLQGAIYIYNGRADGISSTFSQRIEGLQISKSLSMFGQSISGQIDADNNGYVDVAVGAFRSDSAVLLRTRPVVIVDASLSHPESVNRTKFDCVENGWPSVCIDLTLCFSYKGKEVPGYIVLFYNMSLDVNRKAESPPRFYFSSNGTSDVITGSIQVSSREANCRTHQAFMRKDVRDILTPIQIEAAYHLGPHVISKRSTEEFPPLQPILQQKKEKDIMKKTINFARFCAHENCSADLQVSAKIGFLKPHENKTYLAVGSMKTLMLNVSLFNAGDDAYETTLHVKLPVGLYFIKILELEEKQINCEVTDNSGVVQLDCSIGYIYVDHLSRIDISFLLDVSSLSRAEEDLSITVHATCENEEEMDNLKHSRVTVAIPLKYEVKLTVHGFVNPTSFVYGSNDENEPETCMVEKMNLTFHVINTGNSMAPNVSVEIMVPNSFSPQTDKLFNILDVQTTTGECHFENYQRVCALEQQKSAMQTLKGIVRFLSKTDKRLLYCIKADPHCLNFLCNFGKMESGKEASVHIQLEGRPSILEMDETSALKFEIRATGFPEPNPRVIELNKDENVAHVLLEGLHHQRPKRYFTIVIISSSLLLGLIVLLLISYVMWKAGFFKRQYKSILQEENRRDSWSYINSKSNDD

[8] = superoxide lowering in aged yeast cells, pilot screen, validation compound set (AID 2706;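 active = superoxide response below 65% of plate, a cut near 3 SD across the whole screen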;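 note: yeast exposed to compound for one week at 30 degrees C before staining; 100% = mean of all compound wells on the same plate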); conditions: S. cerevisiae aging, superoxide DHE fluorescence; at 10 µM; stronger effect = lower value
[9] = biological target: Beta-adrenergic receptor kinase 1 (Homo sapiens) (UniProt P25098); assay: GRK2 binders displacing RNA aptamer, biochemical, validation, human GRK2, bead flow cytometry (AID 488806;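 active = aptamer binding inhibition above 30%, about 3 SD of noise from non-fluorescent compounds; inactive = inhibition at or below 30%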); conditions: bead-bound GRK2, FAM-aptamer displacement, at 10 µM, stronger effect = higher value
Sequence of Beta-adrenergic receptor kinase 1 (Homo sapiens) (P25098 whole entry, looked up): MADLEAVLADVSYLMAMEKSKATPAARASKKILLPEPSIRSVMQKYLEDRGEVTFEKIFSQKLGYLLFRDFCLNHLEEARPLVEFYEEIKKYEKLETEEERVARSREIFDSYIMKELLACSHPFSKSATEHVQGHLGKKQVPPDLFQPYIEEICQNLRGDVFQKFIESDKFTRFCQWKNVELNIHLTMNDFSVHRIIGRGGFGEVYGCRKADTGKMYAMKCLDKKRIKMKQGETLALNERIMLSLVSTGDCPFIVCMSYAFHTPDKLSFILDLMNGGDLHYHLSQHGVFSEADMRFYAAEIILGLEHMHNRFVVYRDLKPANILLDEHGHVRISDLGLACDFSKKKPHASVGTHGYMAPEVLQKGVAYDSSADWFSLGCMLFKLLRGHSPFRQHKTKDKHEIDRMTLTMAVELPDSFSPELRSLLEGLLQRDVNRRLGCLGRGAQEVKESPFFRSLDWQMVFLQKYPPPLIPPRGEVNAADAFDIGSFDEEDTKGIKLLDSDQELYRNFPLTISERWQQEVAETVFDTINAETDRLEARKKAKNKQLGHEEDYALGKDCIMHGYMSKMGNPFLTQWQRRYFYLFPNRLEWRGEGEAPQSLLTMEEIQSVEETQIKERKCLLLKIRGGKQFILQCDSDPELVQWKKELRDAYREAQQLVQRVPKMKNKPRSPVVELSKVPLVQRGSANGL

[10] = biological target: Beta-2 adrenergic receptor (Homo sapiens) (UniProt P07550); assay: beta2AR agonists driving receptor internalization, pilot screen, cell-based, FAP fluorogen, flow cytometry, validation set (AID 504459;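 active = percent response above 42, roughly 3 SD of non-fluorescent test compounds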;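 note: agonist-driven loss of surface beta2AR via internalization measured by FAP dye flow cytometry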); conditions: Am2.2-beta2AR cells, FAP surface receptor flow cytometry; at 10 µM; stronger effect = higher value
Sequence of Beta-2 adrenergic receptor (Homo sapiens) (P07550 whole entry, looked up): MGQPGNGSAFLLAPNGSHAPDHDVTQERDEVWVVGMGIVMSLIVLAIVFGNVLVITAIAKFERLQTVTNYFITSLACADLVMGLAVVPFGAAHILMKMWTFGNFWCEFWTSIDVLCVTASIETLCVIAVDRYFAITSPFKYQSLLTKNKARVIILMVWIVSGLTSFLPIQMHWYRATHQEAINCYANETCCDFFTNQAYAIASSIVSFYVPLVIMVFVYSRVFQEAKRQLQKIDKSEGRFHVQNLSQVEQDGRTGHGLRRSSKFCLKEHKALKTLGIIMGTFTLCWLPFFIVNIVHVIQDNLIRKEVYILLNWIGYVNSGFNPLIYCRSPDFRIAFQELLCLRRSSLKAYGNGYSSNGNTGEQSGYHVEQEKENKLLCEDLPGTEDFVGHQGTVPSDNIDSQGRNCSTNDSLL

[11] = biological target: AP-2 complex subunit beta (Homo sapiens) (UniProt P63010); assay: inhibitors of arrestin peptide binding to AP2, pilot screen, biochemical, validation set, GST-AP2 beads, flow cytometry (AID 504541;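 active = inhibition above 54%, about 3 SD of non-fluorescent compounds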;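 note: AP2 carries R879A mutation and is captured from E. coli lysate; bead-bound FITC arrestin peptide fluorescence measuring arrestin peptide binding to AP2; 0% = DMSO wells and 100% = excess unlabeled arrestin peptide control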); conditions: FITC arrestin peptide, at 10 µM, stronger effect = higher value, AP2 beta2 appendage fragment, R879A mutant
Sequence of AP-2 complex subunit beta (Homo sapiens) (P63010 whole entry, looked up, the tested form may be a part, one chain of several): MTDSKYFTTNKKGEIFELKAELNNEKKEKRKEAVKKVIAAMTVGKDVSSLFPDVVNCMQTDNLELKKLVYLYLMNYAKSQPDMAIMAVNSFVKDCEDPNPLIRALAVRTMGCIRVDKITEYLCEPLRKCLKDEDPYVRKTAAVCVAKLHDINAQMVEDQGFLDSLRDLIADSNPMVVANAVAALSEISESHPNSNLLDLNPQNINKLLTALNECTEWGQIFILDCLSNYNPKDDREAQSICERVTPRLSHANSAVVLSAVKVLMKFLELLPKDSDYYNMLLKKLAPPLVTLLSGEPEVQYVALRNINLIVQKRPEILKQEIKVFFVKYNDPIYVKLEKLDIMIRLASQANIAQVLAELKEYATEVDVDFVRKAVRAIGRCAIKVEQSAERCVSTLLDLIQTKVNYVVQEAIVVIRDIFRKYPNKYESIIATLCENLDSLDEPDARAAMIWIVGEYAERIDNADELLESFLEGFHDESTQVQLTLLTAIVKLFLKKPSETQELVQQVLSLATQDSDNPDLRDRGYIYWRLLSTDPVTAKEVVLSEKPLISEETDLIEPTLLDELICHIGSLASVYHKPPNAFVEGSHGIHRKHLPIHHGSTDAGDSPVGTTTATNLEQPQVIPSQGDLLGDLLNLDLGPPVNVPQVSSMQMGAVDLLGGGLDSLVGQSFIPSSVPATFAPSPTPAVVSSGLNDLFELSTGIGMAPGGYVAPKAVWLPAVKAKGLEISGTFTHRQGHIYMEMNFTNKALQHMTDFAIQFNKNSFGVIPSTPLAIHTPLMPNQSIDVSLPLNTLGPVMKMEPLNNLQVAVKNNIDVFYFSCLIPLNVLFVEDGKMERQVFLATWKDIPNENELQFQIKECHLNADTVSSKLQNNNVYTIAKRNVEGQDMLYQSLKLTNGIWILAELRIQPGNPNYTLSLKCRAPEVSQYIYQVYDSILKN

[12] = yeast V-ATPase proton transport modulators, S. cerevisiae, pHLuorin, HTS validation (AID 504600; in the data active = response above about 15%;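 note: plate controls were DMSO for no effect and reference compound for full effect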); conditions: S. cerevisiae pHLuorin cytosolic pH, at 10 µM, stronger effect = higher value
[13] = system: anti-desmoglein-3 scFv antibody binding to human DSG3; assay: inhibitors of anti-DSG3 scFv binding to DSG3, pilot screen, biochemical, validation compound set, bead-based, flow cytometry (AID 588368;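 active = binding below the plate cutoff, the plate median minus 3 SD, with a reading above zero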;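 note: signal is the median channel fluorescence of bead-bound GFP antibody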); conditions: Protein G beads, DSG3-Fc, scFv-GFP binding, at 10 µM, stronger effect = lower value
[14] = inhibitors of fungal efflux pumps CDR1, CDR2, MDR1, pilot screen, validation compound set, multiplex, phenotypic (AID 588506;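 active = efflux inhibition above 0.42, the validation set average plus 4 SD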;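 note: Nile Red retained in cells so higher fluorescence means more efflux inhibition; 0 = negative control wells and 1 = enniatin B 25 µM full block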); conditions: S. cerevisiae pump-expressing triplex, Nile Red efflux flow cytometry; at 10 µM; stronger effect = higher value; the pumps come from Candida albicans
[15] = biological target: ATP-binding cassette sub-family B member 6 (Homo sapiens) (UniProt Q9NP58); assay: ABCB6 transporter inhibitors, pilot screen, K562-ABCB6 cells, flow cytometry, validation set (AID 588550;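 active = inhibition above the screen-wide mean plus 3 SD, about 51%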;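 note: 0% = DMSO wells and 100% = benzethonium chloride 70 µM positive control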); conditions: K562-ABCB6 porphyrin accumulation, 1 h, at 10 µM, stronger effect = higher value
Sequence of ATP-binding cassette sub-family B member 6 (Homo sapiens) (Q9NP58 whole entry, looked up): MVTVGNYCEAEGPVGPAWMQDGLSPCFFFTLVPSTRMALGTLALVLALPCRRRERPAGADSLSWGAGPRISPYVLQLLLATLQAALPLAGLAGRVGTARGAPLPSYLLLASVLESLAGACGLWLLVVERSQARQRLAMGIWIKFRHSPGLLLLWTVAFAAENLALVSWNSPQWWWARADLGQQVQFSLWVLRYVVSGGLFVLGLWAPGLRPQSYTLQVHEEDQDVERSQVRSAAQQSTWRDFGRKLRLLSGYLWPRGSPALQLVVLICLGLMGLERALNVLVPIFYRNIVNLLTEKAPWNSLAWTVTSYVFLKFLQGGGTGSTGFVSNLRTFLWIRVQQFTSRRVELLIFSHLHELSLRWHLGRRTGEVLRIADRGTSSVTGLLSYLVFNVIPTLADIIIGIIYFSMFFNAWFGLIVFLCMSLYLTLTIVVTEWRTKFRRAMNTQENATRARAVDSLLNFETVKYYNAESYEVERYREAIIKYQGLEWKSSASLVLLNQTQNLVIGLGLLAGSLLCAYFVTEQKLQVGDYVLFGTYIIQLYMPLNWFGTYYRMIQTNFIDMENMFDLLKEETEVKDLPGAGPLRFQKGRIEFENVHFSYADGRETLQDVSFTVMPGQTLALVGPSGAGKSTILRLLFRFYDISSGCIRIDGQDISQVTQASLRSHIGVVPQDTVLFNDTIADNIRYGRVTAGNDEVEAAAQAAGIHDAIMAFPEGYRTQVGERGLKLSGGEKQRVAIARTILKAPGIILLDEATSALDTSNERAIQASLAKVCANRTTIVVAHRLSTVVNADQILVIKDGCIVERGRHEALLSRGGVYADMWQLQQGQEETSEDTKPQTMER

[16] = promoters of myeloid differentiation in arrested cells, primary screen, cell-based, GFP/MAC1 double positive, flow cytometry, validation set (AID 588685;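 active = differentiation response of at least 50%, scaled between solvent and reference control, from cells with both markers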;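 note: compound exposure lasts four days before antibody staining and flow analysis; 0% = DMSO wells and 100% = 5 µM fulvestrant positive control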); conditions: ER-HoxA9 marrow cells, stronger effect = higher value, normalized: vehicle 0, fulvestrant 100

C#C[C@]1(O)CC[C@H]2[C@@H]3CCc4cc(OC)ccc4[C@H]3CC[C@@]21C
63.7%: double positive events [6]
inactive: percent of DMSO control GFP [1] 103% | GFP response vs DMSO [2] 104% | percent response of DMSO control [3] 102% | GFP response vs DMSO [4] 126% | GFP response, % of DMSO [5] 115% | vesicle binding response [6] 229% | inhibition [7] 3.14% | superoxide response (% of plate) [8] 115% | aptamer binding inhibition [9] -1% | response [10] -13.2% | inhibition [11] 31.4% | response [12] 0.87% | binding (% of control) [13] 108% | efflux inhibition (fraction of control) [14] -0.04 | inhibition [15] 5% | differentiation response [16] -2.03%

Cc1nc(N)nc2c1CCCC2
62.1%: double positive events [6]
inactive: percent of DMSO control GFP [1] 89.1% | GFP response vs DMSO [2] 133% | percent response of DMSO control [3] 99.2% | GFP response vs DMSO [4] 74.8% | GFP response, % of DMSO [5] 94.9% | vesicle binding response [6] 179% | inhibition [7] 6.46% | superoxide response (% of plate) [8] 102% | aptamer binding inhibition [9] 5% | response [10] -4.6% | inhibition [11] -2.43% | response [12] -0.37% | binding (% of control) [13] 109% | efflux inhibition (fraction of control) [14] -0.31 | inhibition [15] 13% | differentiation response [16] -9.83%

Cc1ccc(NC(=O)CSc2nc(O)c(Cc3ccccc3)c(=O)n2-c2ccccc2)cc1
65%: double positive events [6]
inactive: percent of DMSO control GFP [1] 103% | GFP response vs DMSO [2] 105% | percent response of DMSO control [3] 94.2% | GFP response vs DMSO [4] 99.3% | GFP response, % of DMSO [5] 102% | vesicle binding response [6] 210% | inhibition [7] -6.68% | superoxide response (% of plate) [8] 95.4% | aptamer binding inhibition [9] 3% | response [10] 3.5% | inhibition [11] 16.9% | response [12] -1.44% | binding (% of control) [13] 97.7% | efflux inhibition (fraction of control) [14] -0.17 | inhibition [15] 9% | differentiation response [16] 1.22%

CS(=O)c1ccccc1O (stereo not drawn)
67.1%: double positive events [6]
inactive: percent of DMSO control GFP [1] 103% | GFP response vs DMSO [2] 98.8% | percent response of DMSO control [3] 92.8% | GFP response vs DMSO [4] 93% | GFP response, % of DMSO [5] 99.2% | vesicle binding response [6] 144% | inhibition [7] 8.28% | aptamer binding inhibition [9] 0% | response [10] 33.6% | inhibition [11] 38.1% | response [12] 0.1% | binding (% of control) [13] 101% | efflux inhibition (fraction of control) [14] -0.15 | inhibition [15] 11% | differentiation response [16] 3.45%
active: superoxide response (% of plate) [8] 47.1%

CNCCCC1c2ccccc2C=Cc2ccccc21
inactive: percent of DMSO control GFP [1] 96.1% | GFP response vs DMSO [2] 116% | percent response of DMSO control [3] 108% | GFP response vs DMSO [4] 83.1% | GFP response, % of DMSO [5] 97% | vesicle binding response [6] 307% | inhibition [7] 8.4% | superoxide response (% of plate) [8] 103% | aptamer binding inhibition [9] -3% | response [10] 23.4% | inhibition [11] -2.69% | response [12] 0.79% | binding (% of control) [13] 101% | efflux inhibition (fraction of control) [14] 0.16 | inhibition [15] 9% | differentiation response [16] -3.28%
71.4%: double positive events [6]

COc1ccc(CNCCC2(C(C)C)CCOC(C)(C)C2)cc1 (stereo not drawn)
55.9%: double positive events [6]
inactive: percent of DMSO control GFP [1] 99.2% | GFP response vs DMSO [2] 107% | percent response of DMSO control [3] 101% | GFP response vs DMSO [4] 88.7% | GFP response, % of DMSO [5] 97.2% | vesicle binding response [6] 52.5% | inhibition [7] -7.72% | superoxide response (% of plate) [8] 106% | aptamer binding inhibition [9] 3% | response [10] -6.71% | inhibition [11] -2.2% | response [12] 2.72% | binding (% of control) [13] 97.2% | efflux inhibition (fraction of control) [14] -0.1 | inhibition [15] -1% | differentiation response [16] 0.24%

C[C@@H]1C[C@H]2[C@@H]3C[C@H](F)C4=CC(=O)C=C[C@]4(C)[C@@]3(F)[C@@H](O)C[C@]2(C)[C@@]1(O)C(=O)COC(=O)C(C)(C)C
inactive: percent of DMSO control GFP [1] 101% | GFP response vs DMSO [2] 105% | percent response of DMSO control [3] 99.3% | GFP response vs DMSO [4] 98.7% | GFP response, % of DMSO [5] 99.2% | vesicle binding response [6] 142% | inhibition [7] 6.85% | superoxide response (% of plate) [8] 104% | aptamer binding inhibition [9] 3% | response [10] -5.56% | inhibition [11] 19.2% | response [12] 0.5% | binding (% of control) [13] 100% | efflux inhibition (fraction of control) [14] 0.14 | inhibition [15] 4% | differentiation response [16] -4.16%
58.5%: double positive events [6]

CC1(C)CC(C(CC(=O)N2CCCC2)Cc2ccccc2)CCO1 (stereo not drawn)
62.9%: double positive events [6]
inactive: percent of DMSO control GFP [1] 100% | GFP response vs DMSO [2] 99.7% | percent response of DMSO control [3] 104% | GFP response vs DMSO [4] 102% | GFP response, % of DMSO [5] 106% | vesicle binding response [6] 118% | inhibition [7] -2.43% | superoxide response (% of plate) [8] 107% | aptamer binding inhibition [9] -2% | response [10] -11% | inhibition [11] 21.8% | response [12] -8.82% | binding (% of control) [13] 103% | efflux inhibition (fraction of control) [14] 0.36 | inhibition [15] 18% | differentiation response [16] 15.9%

Cc1nc2ccccc2n1CC(O)Cn1c2ccccc2c2ccccc21 (stereo not drawn)
62.2%: double positive events [6]
inactive: percent of DMSO control GFP [1] 90.9% | GFP response vs DMSO [2] 115% | percent response of DMSO control [3] 101% | GFP response vs DMSO [4] 78.7% | GFP response, % of DMSO [5] 91.9% | vesicle binding response [6] 174% | inhibition [7] 4.52% | superoxide response (% of plate) [8] 97.8% | aptamer binding inhibition [9] 2% | response [10] 8.04% | inhibition [11] -4.66% | response [12] -1.44% | binding (% of control) [13] 104% | efflux inhibition (fraction of control) [14] 0.19 | inhibition [15] 9% | differentiation response [16] -1.64%

From PubChem BioAssay
